From the supplement of paper PMC7156485
± gives the standard deviation of the averaged measurements.

What was measured:
Conditions in all cases: concentration: 10 µM; 24 h
HCC1569 [1] = experiment: cell number relative to DMSO (% of DMSO); higher = more cells (less growth inhibition / toxicity)
How it was run: (§1)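 H1.0 nuclear intensity or cell number is expressed as percent of the plate control, with the median of replicates taken. HCC1569 and TDF cells were treated with compounds at 10 µM for 24 h at 37 °C, in triplicate, then fixed and immunostained for H1.0 with DAPI as a nuclear stain. HCC1569 values were smoothed to correct for positional effects.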

TDF [2] = experiment: as above
How it was run: as §1

TDF [3] = experiment: H1.0 immunofluorescence intensity relative to DMSO (% of DMSO); higher = stronger H1.0 induction, active = 120 or more
How it was run: as §1

HCC1569 [4] = experiment: H1.0 immunofluorescence intensity relative to DMSO (% of DMSO); higher = stronger H1.0 induction, active = 140 or more
How it was run: as §1
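For H1.0 immunofluorescence intensity relative to DMSO in this document: TDF is a line of transformed human dermal fibroblasts of mesenchymal origin.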
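For cell number relative to DMSO in this document: TDF denotes transformed human dermal fibroblasts of mesenchymal origin.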

Row | SMILES | cell number (HCC1569 [1]) | cell number (TDF [2]) | H1.0 immunofluorescence intensity (TDF [3]) | H1.0 immunofluorescence intensity (HCC1569 [4])
1 | CN(C)c1ccc(C2Nc3ccc4ccccc4c3C3=C2C(=O)CC(C)(C)C3)cc1Br (centres undefined) | 91.7 | 79.3 | 113 (inactive) | 130 (inactive)
2 | NC(=O)c1cnccn1 [Pyrazinecarboxamide] | 102 | 106 | 94.2 (inactive) | 110 (inactive)
3 | CC1CNc2c(cccc2S(=O)(=O)NC(CCCN=C(N)N)C(=O)N2CCC(C)CC2C(=O)O)C1 (centres undefined) [Argatroban] | 107 | 104 | 94.1 (inactive) | 112 (inactive)
4 | CC(N)=O [Acetamide] | 113 | 103 | 111 (inactive) | 106 (inactive)
5 | COc1cc(OC)c(C=C2C(=O)Nc3ccccc32)c(OC)c1 | 63.1 | 11.2 | 145 (active) | 184 (active)
6 | O=c1c(O)c(-c2ccccc2O)oc2cc(O)cc(O)c12 [Datiscetin] | 101 | 106 | 92.1 (inactive) | 87.7 (inactive)
7 | CC1(C)CC(=O)C2=C(C1)NC(=S)NC2c1cccc(O)c1 (centres undefined) | 70.7 | 9.81 | 152 (active) | 118 (inactive)
8 | Cc1ccc(Cl)c(Nc2ccccc2C(=O)[O-])c1Cl.[Na+] [Meclofenamic acid sodium] | 106 | 106 | 90.8 (inactive) | 101 (inactive)
9 | Cc1ccccc1N1CCN(S(=O)(=O)CC23CCC(CC2NC(=O)C(N)CCS(C)(=O)=O)C3(C)C)CC1.Cl (centres undefined) | 101 | 104 | 94.1 (inactive) | 99 (inactive)
10 | CC[N+](CC)(CC)CCOc1cccc(OCC[N+](CC)(CC)CC)c1OCC[N+](CC)(CC)CC [Gallamine] | 101 | 107 | 93.8 (inactive) | 104 (inactive)
11 | CCCCCCCCCCCC(=O)O [Dodecanoic acid] | 100 | 102 | 103 (inactive) | 101 (inactive)
12 | O=C(O)C(=Cc1c(C(=O)O)[nH]c2cc(Cl)cc(Cl)c12)c1ccccc1 | 105 | 109 | 95.3 (inactive) | 85 (inactive)
13 | CCN(CC)C(=S)SSC(=S)N(CC)CC [Tetraethylthiuram disulfide] | 97.2 | 54 | 120 (inactive) | 102 (inactive)
14 | CC1CC2OC2C=CC=CC(=O)Cc2c(Cl)c(O)cc(O)c2C(=O)O1 (centres undefined) [Radicicol] | 66.2 | 15.9 | 133 (active) | 121 (inactive)
15 | CC(=O)Nc1ccc(CC(=O)O)cc1 [Actarit] | 100 | 103 | 97.2 (inactive) | 96.5 (inactive)
16 | COc1ccccc1Oc1c(NS(=O)(=O)c2ccc(C(C)(C)C)cc2)nc(-c2ncccn2)nc1OCCO [Bosentan] | 99.5 | 98.2 | 98.9 (inactive) | 107 (inactive)
17 | CCCCCCCCCCCCCCCCCC(=O)OC(CC(=O)O)C[N+](C)(C)C.[Cl-] (racemic) [DL-Stearoylcarnitine chloride] | 101 | 84.3 | 136 (active) | 114 (inactive)
18 | O=C(COc1ccc(Cl)cc1)NC1CCC(NC(=O)COc2ccc(Cl)cc2)CC1 (centres undefined) | 104 | 100 | 90.5 (inactive) | 92.9 (inactive)
19 | O=C(O)C1CCNCC1 [Isonipecotic acid] | 102 | 104 | 91.5 (inactive) | 91.2 (inactive)
20 | C[N+]1(CCCCC[N+]2(C)CCCC2)CCCC1.O=C([O-])C(O)C(O)C(=O)O.O=C([O-])C(O)C(O)C(=O)O [Pentolinium di[L(+)-tartrate]] | 103 | 110 | 92.6 (inactive) | 101 (inactive)
21 | CC1=C(C(=O)Nc2cc3cn[nH]c3cc2F)C(c2ccc(C(F)(F)F)cc2)CC(=O)N1 (centres undefined) | 113 | 98.5 | 87.8 (inactive) | 107 (inactive)
22 | CC(C)NCC(O)c1ccc2ccccc2c1.Cl (centres undefined) [Pronethalol.HCl] | 101 | 107 | 86.6 (inactive) | 102 (inactive)
23 | O=c1[nH]c2ccccc2c2ccccc12 [6(5H)-Phenanthridinone] | 100 | 109 | 93.8 (inactive) | 104 (inactive)
24 | CCOC(=O)C1=C(C)NC(=S)NC1c1cccc(O)c1 (centres undefined) [Monastrol] | 99.8 | 112 | 100 (inactive) | 97.1 (inactive)
25 | O=C(CCNNC(=O)c1ccncc1)NCc1ccccc1 [Nialamide] | 102.5 ± 0.38 | 103 ± 2.9 | 92.2 (inactive) | 100 (inactive)
26 | O=S(=O)(c1cccc2cnccc12)N1CCCNCC1 | 107 | 102 | 88 (inactive) | 98.2 (inactive)

Row | SMILES | cell number (HCC1569 [1]) | cell number (TDF [2]) | H1.0 immunofluorescence intensity (TDF [3]) | H1.0 immunofluorescence intensity (HCC1569 [4])
27 | CCCCCCCCC=CCCCCCCCCCC(=O)O [11(E)-Eicosenoic acid] | 102 | 101 | 101 (inactive) | 102 (inactive)
28 | Cc1ccc(C(=O)COC(=O)c2cccc(NC(=O)c3ccc([N+](=O)[O-])cc3[N+](=O)[O-])c2)cc1 | 76.5 | 67.7 | 110 (inactive) | 152 (active)
29 | O=C(NC(NC(=S)Nc1ccc(F)c([N+](=O)[O-])c1)C(Cl)(Cl)Cl)C(c1ccccc1)c1ccccc1 (centres undefined) [ATM/ATR Kinase Inhibitor] | 62.4 | 64.5 | 112 (inactive) | 179 (active)
30 | C=C1NC2(C(=O)COC(C)=O)C(CC3C4CCC5=CC(=O)C=CC5(C)C4C(O)CC32C)O1 (centres undefined) | 96.8 | 108 | 86 (inactive) | 101 (inactive)
31 | Br.CCSC(=N)N [S-Ethylisothiourea hydrobromide] | 102 | 109 | 97.1 (inactive) | 88 (inactive)
32 | CC(=O)NCCc1c[nH]c2ccc(O)cc12 [N-Acetyl-5-hydroxytryptamine] | 101 | 101 | 93.3 (inactive) | 87.2 (inactive)
33 | CCCCCC(O)C=CC1C(O)CC(O)C1CCCCCCC(=O)O (centres undefined) [Prostaglandin F1a] | 106 | 101 | 91.9 (inactive) | 97.7 (inactive)
34 | COc1ccc2c(c1)c(CC(=O)O)c(C)n2Cc1ccc(Cl)cc1 [1-(4-Chlorobenzyl)-5-methoxy-2-methylindole-3-acetic acid] | 104 | 91 | 96.8 (inactive) | 103 (inactive)
35 | CN1CCN(CCCN2c3ccccc3Sc3ccc(Cl)cc32)CC1.O=C(O)C=CC(=O)O.O=C(O)C=CC(=O)O [Prochlorperazine dimaleate] | 83.7 | 105 | 110 (inactive) | 157 (active)
36 | OB1OCc2cc(F)ccc21 [5-fluoro-2,1-benzoxaborol-1(3H)-ol] | 104 | 104 | 95.6 (inactive) | 98.5 (inactive)
37 | Cc1cn[nH]c1.Cl [4-Methylpyrazole hydrochloride] | 108 | 102 | 98.5 (inactive) | 95.4 (inactive)
38 | COC(=O)c1ccc2c(c1)NC(=O)C2=C(Nc1ccc(N(C)C(=O)CN2CCN(C)CC2)cc1)c1ccccc1 [Vargatef] | 95.2 | 106 | 84.3 (inactive) | 113 (inactive)
39 | C=C1CC2C3C=C(C)C4=CC(=O)CCC4(C)C3CCC2(C)C1(OC(C)=O)C(C)=O (centres undefined) [Melengestrol Acetate] | 102 | 103 | 94.3 (inactive) | 109 (inactive)
40 | O=C(O)[C@H]1C[C@H](C(=O)O)N1 (relative stereo) [trans-Azetidine-2,4-dicarboxylic acid] | 95.1 | 106 | 91.5 (inactive) | 90.5 (inactive)
41 | O=C1C(=Cc2ccc(O)c(O)c2)Oc2cc(O)ccc21 [Sulfuretine] | 98 | 102 | 93.3 (inactive) | 99.9 (inactive)
42 | N#Cc1cccc(-c2c[nH]c3ncnc(N4CCOCC4)c23)c1 [3-(4-morpholino-7H-pyrrolo[2,3-d]pyrimidin-5-yl)benzonitrile] | 107 | 110 | 86.3 (inactive) | 80.8 (inactive)
43 | O=C(O)c1ccc(O)c(O)c1 [Protocatechuic acid] | 100 | 106 | 91.4 (inactive) | 91.3 (inactive)
44 | COc1ccc(CCN(C)CCc2ccc(OC)c(OC)c2)cc1OC.Cl [YS-035 hydrochloride] | 99.4 | 108 | 96.6 (inactive) | 98.3 (inactive)
45 | CC(C)c1cccc(C(C)C)c1N1C(=O)c2ccc(O)cc2C1=O | 60.4 | 59.5 | 119 (inactive) | 162 (active)
46 | CN(C)CCOC(c1ccccc1)c1ccccc1.Cl [Diphenhydramine hydrochloride] | 100 | 105 | 88.7 (inactive) | 97 (inactive)
47 | O=C([O-])c1cc(=O)c2c(OCC(O)COc3cccc4oc(C(=O)[O-])cc(=O)c34)cccc2o1.[Na+].[Na+] [Disodium Cromoglycate] | 98.4 | 98.3 | 90.6 (inactive) | 103 (inactive)
48 | COc1cc(Oc2ccnc3cc(OC)c(OC)cc23)ccc1NC(=O)NC(C)c1nccs1 (centres undefined) | 68.5 | 47 | 99.9 (inactive) | 124 (inactive)
49 | CCCCCCC=CCCCCCCCCC(=O)O [10(Z)-Heptadecenoic acid] | 99.6 | 95.4 | 101 (inactive) | 102 (inactive)
50 | CCC(=O)N1CCN(C(=O)c2ccccc2)CC1 | 106 | 111 | 94.2 (inactive) | 89.3 (inactive)
51 | Cc1ccccc1-n1c(Cn2nc(-c3cccc(O)c3)c3c(N)ncnc32)nc2cccc(C)c2c1=O | 96.9 | 95.1 | 97.7 (inactive) | 103 (inactive)
